Source: PubChem (Buhrlage Lab, Dana-Farber Cancer Institute and Novartis Institutes for BioMedical Research (Cambridge, Mass))
USP10 inh: inhibitors of human USP10 deubiquitinase. inhibition, % at 20 µM. purified USP10, Ub-rhodamine fluorescence, 60 min. AID 1645856. 1.1% of 47,000 active. Q14694
USP17 inh: inhibitors of human USP17 deubiquitinase | A8MUK1 | purified USP17, Ub-rhodamine cleavage fluorescence, 3 h | inhibition, % at 50 µM | 6.5% of 47,000 active
USP7 inh: inhibitors of human USP7 deubiquitinase; purified USP7, Ub-rhodamine cleavage fluorescence; inhibition, % at 20 µM; 0.3% of 47,000 active; AID 1645854
USP8 inh: human USP8 deubiquitinase inhibition; inhibition, % at 20 µM; 4.2% of 47,000 active; purified USP8, Ub-rhodamine cleavage fluorescence, 30 min; AID 1645853
USP30 inh: blocks human USP30 ubiquitin-rhodamine cleavage; purified USP30, Ub-rhodamine cleavage fluorescence; Q70CQ3; inhibition, % at 25 µM; 5.3% of 47,000 active
Target sequence (Q70CQ3 whole entry, looked up): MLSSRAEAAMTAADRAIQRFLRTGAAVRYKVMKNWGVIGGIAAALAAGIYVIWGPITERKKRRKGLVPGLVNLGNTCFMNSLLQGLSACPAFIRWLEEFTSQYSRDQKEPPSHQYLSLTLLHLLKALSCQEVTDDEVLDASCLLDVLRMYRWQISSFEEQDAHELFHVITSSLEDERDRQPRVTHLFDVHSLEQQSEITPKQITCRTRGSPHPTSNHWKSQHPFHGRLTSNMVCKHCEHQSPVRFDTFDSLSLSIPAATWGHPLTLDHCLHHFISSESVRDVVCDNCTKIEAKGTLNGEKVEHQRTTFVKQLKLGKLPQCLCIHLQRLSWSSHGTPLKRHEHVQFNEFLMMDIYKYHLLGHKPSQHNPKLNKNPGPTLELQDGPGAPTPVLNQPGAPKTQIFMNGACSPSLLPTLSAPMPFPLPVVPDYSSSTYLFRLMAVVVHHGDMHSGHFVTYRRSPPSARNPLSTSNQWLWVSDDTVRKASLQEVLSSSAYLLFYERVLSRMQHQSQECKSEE
USP28 inh: human USP28 deubiquitinase inhibition. Q96RU2. purified USP28, Ub-rhodamine cleavage fluorescence, 30 min. inhibition, % at 25 µM. 3% of 47,000 active
Numbers stand for hits; 0 = inactive; - = not tested or not shown. This is a sample that favours compounds with a hit; in the whole collection about 13% have one here. No stated cut-off is given here; in the data, active means inhibition above about 30%; inactive means the rest.

SMILES	USP10 inh	USP17 inh	USP7 inh	USP8 inh	USP30 inh	USP28 inh
CC1=NS(=O)(=O)N(Cc2ccccc2)C=C1C(=O)Nc1ccc(C)cc1	0	0	0	0	0	0
COc1ccccc1NC(=O)c1cc(S(=O)(=O)NC2CCCC(C)C2C)ccc1F (centres undefined)	0	0	0	0	0	0
COc1cccc(C(=O)N2CCN(C(C)c3nc(-c4ccc(Cl)cc4)no3)CC2)c1O (centres undefined)	0	0	0	0	0	0
CCC(C)NC(=O)Cn1cc(-c2nnc(CN3CCC(C)CC3)o2)c2ccccc21 (centres undefined)	0	0	0	0	36	0
CCOC(=O)c1c(NCCO)c2ccccc2[nH]c1=O	0	0	0	0	0	0
Cc1ccc(S(=O)(=O)[C@H]2CS(=O)(=O)C[C@@H]2NCCc2ccc(F)cc2)cc1	0	0	0	0	0	0
Cc1cc(NC(=O)Cn2c(=O)n(CCCCCC(=O)NCc3ccc4c(c3)OCO4)c(=O)c3sccc32)n[nH]1	0	0	0	0	0	0
Cc1cccc(CC2CCCN(C(=O)CN3C(=O)NC(C)(C)C3=O)C2)n1 (centres undefined)	0	0	0	0	0	0
COc1ccc(C)cc1NC(=O)C(NS(=O)(=O)c1ccc2c(c1)CCN2C(C)=O)C(C)C (centres undefined)	0	0	0	0	54.4	0
Cc1nc(CO[C@H]2CN(C(=O)c3ccoc3C)[C@@H]3COC[C@H]23)cs1	0	0	0	0	0	0
CC(=O)c1cc2c(cc1NC(=O)c1cc(S(=O)(=O)N3CCCC3)cn1C)OCO2	0	0	0	0	0	0
COc1ccccc1Nc1ncc(C(=O)Nc2ccc3c(c2)OCO3)c2ccccc12	0	0	0	0	0	0
CN1CCN(CCCN2C(=O)C3C(C(=O)Nc4cc(Cl)cc(Cl)c4)C4C=CC3(O4)C2C(=O)NC2CCCCC2)CC1 (centres undefined)	0	0	0	0	0	0
CCOc1cc2c(cc1OCC)C(c1c(OC)ccc3ccccc13)NCC2 (centres undefined)	0	0	0	0	38	0
O=C(C1CCOC1)N1CCC2(CC1)CN(c1cccnc1)c1ccccc12 (centres undefined)	0	-	0	0	49	0
O=C(Cn1c(=O)[nH]c2ccccc2c1=O)NC1CC1	0	0	0	0	0	0
Cc1ccccc1-c1nc(NC(=O)COc2ccc(F)cc2)no1	0	0	0	0	36	0
O=C(c1ccc2ccccc2c1)N1CCC2(CC1)NCCc1[nH]cnc12	0	0	0	0	0	0
Cn1c(=O)cc(OCC(=O)Nc2ccc(F)c(Cl)c2)c2ccccc21	0	0	0	0	0	0
COc1ccc(NC(=O)CSc2nnc(NC(=O)c3ccccc3OC)s2)c([N+](=O)[O-])c1	0	0	0	0	0	0
O=C(Cc1cccc(F)c1)NCc1cnc(C2CCCCO2)nc1 (centres undefined)	0	0	0	0	0	0
Cn1c(=O)c2c(SCC(=O)N3CCCC3)nc(-c3cccc(Cl)c3)nc2n(C)c1=O	0	0	0	0	0	0
CCN1CCC2(CC1)N=C(c1ccccc1)CC(c1cccc(OC)c1O)N2 (centres undefined)	0	0	0	60	0	0
CCN1C(SCc2ccc(F)cc2)=NS(=O)(=O)c2ccccc21	0	0	0	0	0	61.8
O=C1CC(c2ccccc2)S(=O)(=O)c2ccccc2N1Cc1ccccc1F (centres undefined)	0	39.5	0	0	0	0
SMILES	USP10 inh	USP17 inh	USP7 inh	USP8 inh	USP30 inh	USP28 inh
Cc1ccn2c(=O)cc(COc3cccc(NC(=O)Nc4ccc(F)cc4)c3)nc2c1	0	38	0	0	0	0
COc1ccccc1NC(=O)COc1coc(CN2CCc3ccccc3C2)cc1=O	0	0	0	0	0	0
CCCCCCCC[C@@H](C)[C@@H]1OC(=O)[C@H](CO)NC(=O)[C@H](C(=O)c2c[nH]c3ccccc23)NC(=O)[C@@H](CCC(=O)O)NC(=O)[C@H]1C	0	0	0	0	0	0
C[C@@H]1/C=C/CC/C=C/C(=O)[C@H](C)[C@@H]2CC[C@@H](C)[C@@](O)(O2)C(=O)C(=O)N2CCCC[C@H]2C(=O)O[C@H]([C@H](C)C[C@@H]2CC[C@@H](O)[C@H](O)C2)CC1	0	82	0	0	93	97
Cc1nn(-c2ccc(F)cc2)cc1-c1noc(C(=O)NCc2ccccn2)n1	0	-	0	35	85	0
COc1ccc2[nH]c(C(=O)N(Cc3ccccn3)Cc3ccccn3)cc2c1	0	44	0	81	0	0
O=C(CN1C(=O)COc2ccc(Cl)cc21)Nc1cccc2ncccc12	0	60.0	0	72.9	0	0
COC(=O)c1sccc1NC(=O)c1cccs1	0	30	0	0	0	0
Cc1nn2c(C)c(C(=O)Nc3ccc(F)cc3)nnc2c1-c1ccccc1	0	0	0	0	0	0
CC(=O)N1CCN(Cc2cc3c(C)nn(-c4ccc(F)cc4)c3[nH]c2=O)CC1	0	0	0	0	0	0
Cc1cc2c(=O)oc(-c3ccccc3Br)nc2s1	0	0	0	43.5	0	0
O=C(CSc1nc2cc(S(=O)(=O)Nc3ccccc3Cl)ccc2o1)Nc1ccc(N2CCOCC2)cc1	0	-	0	0	53	0
Cc1ccccc1-c1noc(-c2ccccc2OCC(=O)NC(C)C)n1	0	62	0	0	49	0
CCC(C)NC(=O)c1nc(-c2ccc3c(c2)OCC(=O)N3C)no1 (centres undefined)	0	0	0	0	0	0
CC(=O)N1CCc2cc(S(=O)(=O)NCC3COc4ccccc4O3)ccc21 (centres undefined)	0	37.8	0	0	0	0
Cc1cccc(C(=O)Nc2ccc(NC(=O)COc3ccccc3Cl)cc2)c1	0	0	0	67.5	0	0
COc1c(O)cc2cc(C)oc(=O)c2c1O	0	0	0	0	35.8	0
CCCCOC(=O)c1ccc(NC(=O)C(=O)CC(=O)c2ccc(OC)cc2)cc1	0	0	0	77.3	0	0
COc1cc(NC(=O)C2Cc3ccccc3CN2C(=O)c2ccco2)cc(OC)c1OC (centres undefined)	0	0	0	0	0	0
CC(C)c1noc(-c2ccn3c(CC(=O)NC4CCCC4)nnc3c2)n1	0	0	0	0	0	0
O=c1cc(Nc2ccc(F)c3ccccc23)[nH]c(=O)[nH]1	0	0	0	0	0	0
O=C(CCc1ccccc1)N(Cc1cccnc1)c1nc2cc3c(cc2s1)OCO3	0	0	0	0	0	0
O=C(Cn1cc(-c2ccccc2)c2ncn(C3CC3)c(=O)c21)NCc1ccc2c(c1)OCO2	0	0	0	41.0	0	0
Cc1ccccc1CNC(=O)Cn1ccc2ccc(N3CCOCC3)nc21	0	0	0	0	0	0
c1cncc(-c2nc(NC3CC3)c3c4c(sc3n2)CCCC4)c1	0	0	0	0	0	0
CCCn1nnc2cc(S(=O)(=O)N3CCCC(C(=O)O)C3)ccc21 (centres undefined)	0	0	0	0	0	0
CN(Cc1nc(N)nc(Nc2ccccc2)n1)Cc1cccc(Cl)c1Cl	0	0	0	0	0	0
CCOC(=O)c1noc2ncnc(NCc3cccc(OC)c3)c12	0	-	0	69.7	0	0
Cc1nn(Cc2ccccc2)c2sc(C(=O)Nc3nc4ccccc4[nH]3)cc12	0	67	0	84	44	0
